Data: the supplement of paper PMC11732987, “Enantioselective OTUD7B fragment discovery through chemoproteomics screening and high-throughput optimisation” (Communications Chemistry, 2025)

Assays:
Assay in all cases: log2 ratio of Biotin-Ahx-Ub-VS probe labelling (fragment/DMSO); higher = less target engagement (more negative = stronger competition), active = hit call of the paper (q ≤ 0.05, log2 ratio ≤ -1)
Settings in all cases: compound concentration: 200 uM; treatment time: 3 h
USP34 = USP34 (UniProt Q70CQ2)
Method in brief: (§1)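 HEK293T lysate, 495 µg per sample in Tris/CHAPS/IGEPAL buffer with protease inhibitors, was treated in triplicate with fragment at 200 µM or vehicle for 3 h and then with Biotin-Ahx-Ub-VS at 0.5 µM final for 1 h. Labelled DUBs were NeutrAvidin-enriched, digested with LysC and trypsin, and run by diaPASEF LC-MS/MS. Spectronaut label-free quantities were global-median-normalised, and values are average log2 fragment/vehicle ratios by unpaired t-test on proteins with ≥2 unique peptides.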

USP36 = target: T1, USP36 (UniProt Q9P275)
T1 sequence (whole entry): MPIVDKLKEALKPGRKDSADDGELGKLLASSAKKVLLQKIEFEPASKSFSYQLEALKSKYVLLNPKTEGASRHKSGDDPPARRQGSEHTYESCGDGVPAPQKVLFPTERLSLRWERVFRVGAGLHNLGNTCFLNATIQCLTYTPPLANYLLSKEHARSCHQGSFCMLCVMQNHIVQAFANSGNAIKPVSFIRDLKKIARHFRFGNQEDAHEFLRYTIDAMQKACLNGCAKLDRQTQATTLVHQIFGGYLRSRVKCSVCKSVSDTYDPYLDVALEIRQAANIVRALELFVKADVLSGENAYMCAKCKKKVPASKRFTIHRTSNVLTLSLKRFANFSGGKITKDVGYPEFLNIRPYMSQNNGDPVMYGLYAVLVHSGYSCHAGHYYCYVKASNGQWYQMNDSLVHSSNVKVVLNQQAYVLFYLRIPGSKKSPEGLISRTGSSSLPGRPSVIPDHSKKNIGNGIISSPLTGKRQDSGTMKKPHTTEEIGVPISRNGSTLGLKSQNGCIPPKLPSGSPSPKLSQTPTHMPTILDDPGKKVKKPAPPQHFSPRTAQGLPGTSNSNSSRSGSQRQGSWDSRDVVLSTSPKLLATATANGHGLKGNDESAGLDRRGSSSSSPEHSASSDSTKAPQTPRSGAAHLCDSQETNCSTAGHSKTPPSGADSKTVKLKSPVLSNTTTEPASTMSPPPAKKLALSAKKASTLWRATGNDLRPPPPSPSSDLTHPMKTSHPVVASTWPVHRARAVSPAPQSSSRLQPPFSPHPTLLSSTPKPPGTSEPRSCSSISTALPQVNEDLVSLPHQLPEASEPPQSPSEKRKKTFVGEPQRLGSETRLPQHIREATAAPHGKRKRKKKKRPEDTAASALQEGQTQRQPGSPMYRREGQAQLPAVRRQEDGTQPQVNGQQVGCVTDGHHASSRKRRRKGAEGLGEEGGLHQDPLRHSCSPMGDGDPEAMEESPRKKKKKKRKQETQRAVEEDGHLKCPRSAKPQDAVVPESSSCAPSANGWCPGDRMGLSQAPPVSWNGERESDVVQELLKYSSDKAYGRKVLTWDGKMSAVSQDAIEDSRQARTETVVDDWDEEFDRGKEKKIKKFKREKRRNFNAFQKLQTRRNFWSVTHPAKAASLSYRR
Method in brief: as §1

USP38 = target: T2, USP38 (UniProt Q8NB14)
T2 sequence (whole entry): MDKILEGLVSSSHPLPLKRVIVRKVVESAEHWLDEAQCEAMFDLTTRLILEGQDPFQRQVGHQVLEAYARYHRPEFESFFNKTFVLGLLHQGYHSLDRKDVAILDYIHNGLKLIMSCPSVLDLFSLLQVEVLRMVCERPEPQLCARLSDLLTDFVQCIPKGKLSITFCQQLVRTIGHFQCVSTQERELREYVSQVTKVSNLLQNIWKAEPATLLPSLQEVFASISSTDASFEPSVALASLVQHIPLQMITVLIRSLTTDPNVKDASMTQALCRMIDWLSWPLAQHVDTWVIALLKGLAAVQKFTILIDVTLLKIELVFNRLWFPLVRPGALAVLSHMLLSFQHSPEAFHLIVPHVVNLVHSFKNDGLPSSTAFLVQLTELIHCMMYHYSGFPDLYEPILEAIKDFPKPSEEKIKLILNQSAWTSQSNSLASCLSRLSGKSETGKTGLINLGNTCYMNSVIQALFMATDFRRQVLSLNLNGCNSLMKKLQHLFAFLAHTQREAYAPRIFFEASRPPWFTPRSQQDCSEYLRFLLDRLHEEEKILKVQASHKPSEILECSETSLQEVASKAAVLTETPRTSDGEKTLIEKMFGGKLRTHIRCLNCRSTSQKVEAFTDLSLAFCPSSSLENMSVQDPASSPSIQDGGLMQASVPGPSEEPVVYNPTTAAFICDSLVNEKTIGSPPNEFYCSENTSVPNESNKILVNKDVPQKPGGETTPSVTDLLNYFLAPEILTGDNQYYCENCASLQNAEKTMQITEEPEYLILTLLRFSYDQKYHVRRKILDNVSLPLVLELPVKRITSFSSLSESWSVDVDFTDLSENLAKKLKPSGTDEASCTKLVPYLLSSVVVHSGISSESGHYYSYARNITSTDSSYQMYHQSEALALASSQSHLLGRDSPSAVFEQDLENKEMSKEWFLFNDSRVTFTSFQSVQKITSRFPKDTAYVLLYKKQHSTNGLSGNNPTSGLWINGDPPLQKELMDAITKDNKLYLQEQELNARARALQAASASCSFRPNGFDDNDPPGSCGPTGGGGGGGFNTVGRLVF
Method in brief: as §1

USP39 = target: T3, USP39 (UniProt Q53GS9)
T3 sequence (whole entry): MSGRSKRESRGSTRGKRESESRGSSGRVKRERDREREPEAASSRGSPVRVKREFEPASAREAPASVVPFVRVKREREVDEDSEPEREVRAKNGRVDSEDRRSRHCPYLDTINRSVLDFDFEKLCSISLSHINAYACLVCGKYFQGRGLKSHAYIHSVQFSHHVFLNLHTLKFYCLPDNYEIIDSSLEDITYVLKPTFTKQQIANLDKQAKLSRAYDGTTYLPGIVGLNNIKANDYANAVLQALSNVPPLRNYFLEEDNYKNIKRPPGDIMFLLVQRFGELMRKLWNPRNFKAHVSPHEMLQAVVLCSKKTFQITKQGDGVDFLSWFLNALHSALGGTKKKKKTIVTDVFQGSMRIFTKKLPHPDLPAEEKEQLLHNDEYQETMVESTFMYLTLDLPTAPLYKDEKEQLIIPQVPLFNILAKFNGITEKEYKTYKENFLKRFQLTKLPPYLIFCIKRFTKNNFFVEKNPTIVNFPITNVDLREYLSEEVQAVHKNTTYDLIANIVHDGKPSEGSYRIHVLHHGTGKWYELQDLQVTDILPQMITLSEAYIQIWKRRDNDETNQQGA
Method in brief: as §1

USP4 = target: T4, USP4 (UniProt Q13107)
T4 sequence (whole entry): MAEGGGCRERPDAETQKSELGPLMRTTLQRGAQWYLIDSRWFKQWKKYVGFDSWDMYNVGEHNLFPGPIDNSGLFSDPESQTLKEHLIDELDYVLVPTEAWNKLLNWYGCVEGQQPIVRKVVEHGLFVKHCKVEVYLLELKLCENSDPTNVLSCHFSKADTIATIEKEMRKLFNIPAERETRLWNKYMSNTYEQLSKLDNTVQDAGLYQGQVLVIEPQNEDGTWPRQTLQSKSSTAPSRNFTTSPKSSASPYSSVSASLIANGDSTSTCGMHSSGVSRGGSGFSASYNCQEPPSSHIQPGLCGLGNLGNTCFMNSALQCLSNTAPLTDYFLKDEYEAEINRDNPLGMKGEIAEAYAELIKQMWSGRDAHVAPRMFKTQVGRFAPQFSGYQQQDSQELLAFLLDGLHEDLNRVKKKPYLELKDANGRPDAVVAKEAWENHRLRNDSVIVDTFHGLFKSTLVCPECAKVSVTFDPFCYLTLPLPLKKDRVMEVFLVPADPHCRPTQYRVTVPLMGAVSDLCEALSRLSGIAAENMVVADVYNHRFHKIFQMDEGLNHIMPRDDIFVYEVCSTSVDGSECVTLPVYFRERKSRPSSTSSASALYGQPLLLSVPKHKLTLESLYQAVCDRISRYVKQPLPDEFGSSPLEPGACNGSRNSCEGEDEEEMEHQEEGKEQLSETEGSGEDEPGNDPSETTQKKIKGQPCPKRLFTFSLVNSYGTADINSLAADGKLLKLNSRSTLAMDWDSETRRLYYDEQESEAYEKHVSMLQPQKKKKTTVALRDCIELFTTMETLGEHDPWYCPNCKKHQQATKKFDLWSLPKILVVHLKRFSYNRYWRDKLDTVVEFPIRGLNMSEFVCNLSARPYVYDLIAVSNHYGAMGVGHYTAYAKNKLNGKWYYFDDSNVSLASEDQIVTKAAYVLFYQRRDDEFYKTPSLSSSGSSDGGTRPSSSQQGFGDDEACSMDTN
Method in brief: as §1

Measured: log2 ratio of Biotin-Ahx-Ub-VS probe labelling

Chain of USP34 (Q70CQ2 whole entry, the tested form may be a part): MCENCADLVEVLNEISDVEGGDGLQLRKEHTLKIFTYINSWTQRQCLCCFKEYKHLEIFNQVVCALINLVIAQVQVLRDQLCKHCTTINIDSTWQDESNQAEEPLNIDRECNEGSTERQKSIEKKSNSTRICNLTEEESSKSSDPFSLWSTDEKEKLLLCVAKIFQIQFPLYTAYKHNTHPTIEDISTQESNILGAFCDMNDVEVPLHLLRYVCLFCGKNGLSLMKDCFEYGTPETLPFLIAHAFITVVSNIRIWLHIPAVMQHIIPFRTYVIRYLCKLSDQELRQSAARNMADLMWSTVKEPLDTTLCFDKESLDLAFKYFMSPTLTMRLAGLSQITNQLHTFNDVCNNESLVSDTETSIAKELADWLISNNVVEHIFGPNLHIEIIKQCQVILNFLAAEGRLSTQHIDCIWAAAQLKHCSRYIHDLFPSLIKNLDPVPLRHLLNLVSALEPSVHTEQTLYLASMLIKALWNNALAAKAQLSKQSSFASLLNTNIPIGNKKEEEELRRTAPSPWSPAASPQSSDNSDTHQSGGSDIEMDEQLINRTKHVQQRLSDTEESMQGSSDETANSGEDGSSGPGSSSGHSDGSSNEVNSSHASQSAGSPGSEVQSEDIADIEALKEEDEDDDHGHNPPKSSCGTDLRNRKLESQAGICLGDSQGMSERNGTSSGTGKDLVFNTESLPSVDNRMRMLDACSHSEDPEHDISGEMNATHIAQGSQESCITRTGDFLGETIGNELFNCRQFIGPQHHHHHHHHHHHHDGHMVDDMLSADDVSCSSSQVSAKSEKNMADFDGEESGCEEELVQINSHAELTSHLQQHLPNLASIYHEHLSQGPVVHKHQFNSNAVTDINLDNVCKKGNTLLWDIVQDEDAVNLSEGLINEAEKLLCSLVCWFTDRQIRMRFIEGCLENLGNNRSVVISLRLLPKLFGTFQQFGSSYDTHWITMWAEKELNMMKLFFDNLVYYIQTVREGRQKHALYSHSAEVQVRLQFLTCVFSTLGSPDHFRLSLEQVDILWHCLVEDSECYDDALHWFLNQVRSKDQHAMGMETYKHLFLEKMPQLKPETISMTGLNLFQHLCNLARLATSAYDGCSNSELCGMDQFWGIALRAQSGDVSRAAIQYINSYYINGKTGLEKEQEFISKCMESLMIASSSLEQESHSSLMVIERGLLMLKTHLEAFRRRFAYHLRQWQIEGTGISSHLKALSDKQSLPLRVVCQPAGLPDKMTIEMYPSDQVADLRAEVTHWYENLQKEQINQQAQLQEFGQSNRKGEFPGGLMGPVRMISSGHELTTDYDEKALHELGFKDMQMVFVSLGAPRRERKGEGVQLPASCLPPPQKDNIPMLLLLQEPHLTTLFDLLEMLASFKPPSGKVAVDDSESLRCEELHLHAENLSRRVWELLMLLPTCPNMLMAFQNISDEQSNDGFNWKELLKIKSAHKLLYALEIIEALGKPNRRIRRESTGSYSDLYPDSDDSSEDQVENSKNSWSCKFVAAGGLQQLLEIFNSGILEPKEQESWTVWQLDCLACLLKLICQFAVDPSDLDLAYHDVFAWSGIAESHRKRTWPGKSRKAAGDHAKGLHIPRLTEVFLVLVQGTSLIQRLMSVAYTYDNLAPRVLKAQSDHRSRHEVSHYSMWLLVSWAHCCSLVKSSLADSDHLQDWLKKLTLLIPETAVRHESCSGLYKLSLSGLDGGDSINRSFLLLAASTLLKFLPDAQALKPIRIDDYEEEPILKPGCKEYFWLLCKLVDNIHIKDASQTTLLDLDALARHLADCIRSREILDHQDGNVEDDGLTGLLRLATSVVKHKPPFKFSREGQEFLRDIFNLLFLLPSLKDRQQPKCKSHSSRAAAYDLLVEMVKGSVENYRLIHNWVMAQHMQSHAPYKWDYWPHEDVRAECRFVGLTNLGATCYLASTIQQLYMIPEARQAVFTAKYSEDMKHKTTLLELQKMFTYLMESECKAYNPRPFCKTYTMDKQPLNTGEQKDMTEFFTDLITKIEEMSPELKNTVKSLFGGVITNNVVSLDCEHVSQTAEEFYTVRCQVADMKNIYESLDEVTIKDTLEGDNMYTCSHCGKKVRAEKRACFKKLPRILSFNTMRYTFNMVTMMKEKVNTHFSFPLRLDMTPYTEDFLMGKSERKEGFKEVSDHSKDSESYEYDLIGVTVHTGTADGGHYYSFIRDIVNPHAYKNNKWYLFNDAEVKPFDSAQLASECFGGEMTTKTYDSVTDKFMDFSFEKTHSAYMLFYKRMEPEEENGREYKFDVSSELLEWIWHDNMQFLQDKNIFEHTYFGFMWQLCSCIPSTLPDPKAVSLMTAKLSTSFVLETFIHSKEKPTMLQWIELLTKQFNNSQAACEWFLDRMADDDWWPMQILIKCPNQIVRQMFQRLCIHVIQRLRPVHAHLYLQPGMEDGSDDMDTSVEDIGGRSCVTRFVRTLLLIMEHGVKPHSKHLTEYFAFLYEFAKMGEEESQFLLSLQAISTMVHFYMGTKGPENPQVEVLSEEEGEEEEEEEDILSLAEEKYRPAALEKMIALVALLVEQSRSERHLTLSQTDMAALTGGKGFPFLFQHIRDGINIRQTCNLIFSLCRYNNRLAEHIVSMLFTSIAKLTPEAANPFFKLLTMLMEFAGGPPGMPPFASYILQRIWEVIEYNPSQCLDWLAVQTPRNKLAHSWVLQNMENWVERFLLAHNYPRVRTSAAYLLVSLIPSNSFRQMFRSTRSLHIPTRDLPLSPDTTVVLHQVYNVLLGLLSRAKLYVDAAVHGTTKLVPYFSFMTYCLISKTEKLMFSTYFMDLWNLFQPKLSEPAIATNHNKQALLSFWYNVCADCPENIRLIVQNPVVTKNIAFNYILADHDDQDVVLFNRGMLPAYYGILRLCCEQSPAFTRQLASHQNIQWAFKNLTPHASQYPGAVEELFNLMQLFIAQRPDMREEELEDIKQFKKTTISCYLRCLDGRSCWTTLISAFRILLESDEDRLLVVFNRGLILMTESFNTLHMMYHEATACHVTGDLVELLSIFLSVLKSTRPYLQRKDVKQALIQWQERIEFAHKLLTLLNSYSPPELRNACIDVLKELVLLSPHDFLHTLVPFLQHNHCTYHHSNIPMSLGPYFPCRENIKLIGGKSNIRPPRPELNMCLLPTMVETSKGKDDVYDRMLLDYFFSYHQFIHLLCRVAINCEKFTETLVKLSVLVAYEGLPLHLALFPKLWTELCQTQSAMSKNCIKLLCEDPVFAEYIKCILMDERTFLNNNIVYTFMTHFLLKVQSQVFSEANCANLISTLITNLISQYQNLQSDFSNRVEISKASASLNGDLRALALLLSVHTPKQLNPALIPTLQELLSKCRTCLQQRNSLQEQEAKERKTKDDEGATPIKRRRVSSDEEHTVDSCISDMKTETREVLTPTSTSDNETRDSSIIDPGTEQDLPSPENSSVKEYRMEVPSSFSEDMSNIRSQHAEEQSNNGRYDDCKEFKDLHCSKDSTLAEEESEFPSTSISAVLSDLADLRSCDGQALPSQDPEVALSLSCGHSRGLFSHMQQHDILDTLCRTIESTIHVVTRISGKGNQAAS

O=C(CCl)N1CCc2ccccc2C(O)C1 (stereo not given)
inactive: USP34 -0.224 | USP36 -0.441 | USP38 -0.0535 | USP39 0.0381 | USP4 -0.274
